Screening data: PubChem BioAssay, several laboratories
ANO1 block = TMEM16A chloride channel inhibitors, primary screen, cell-based, HTS; 310,000 tested, 1.2% active; Anoctamin-1 (Mus musculus), Q8BHY3; HEK293 TMEM16A/YFP iodide influx fluorescence, ionomycin; normalized B-score (activity score, 25-100; higher = stronger inhibition) at 10 µM;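 active means ratio plate-corrected score three or more library SD toward inhibition, starting fluorescence score within five deviations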;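 further: score derived from kinetic fluorescence span divided by baseline fluorescence per well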
RTF Ca sens inh = cardiac RTF calcium sensitivity inhibitors, primary screen, biochemical, IANBD-TnC fluorescence, EC70 calcium; Troponin I, cardiac muscle (Homo sapiens) + Troponin T, cardiac muscle (Homo sapiens) + …; IANBD-labeled cardiac RTF, Ca2+ fluorescence; inhibition, % at 7.15 µM; 340,000 tested, 0.12% active;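 active means inhibition above the mean inhibition of all tested compounds plus 3 SD, cut at about 17% in these data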;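 further: assay run at fixed EC70 calcium of 1.6 mM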
CRFBP-R2 agonist = agonists of CRF-BP/CRF-R2 complex, primary screen, cell-based, HEK293, calcium dye fluorescence, uHTS. CRF-binding protein / CRF receptor 2 complex (human). calcium dye fluorescence (FLIPR); percent of saturating CRF peptide response. activation, % at 13.2 µM. 350,000 tested, 0.46% active. AID 588473, 2011;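 active means activation of at least 50%, plus an integration ratio under a set limit after plate pattern correction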
ANO1 activ = TMEM16A chloride channel activators or potentiators, primary screen, cell-based, HTS; Anoctamin-1 (Mus musculus), Q8BHY3; HEK293 TMEM16A/YFP-H148Q/I152L, iodide quench fluorescence; stronger effect = lower value; B-score at 10 µM; 340,000 tested, 0.3% active; AID 623877, 2012;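 active means fluorescence-ratio B-score plate-corrected deviation score at least 3 library SD below zero, with starting fluorescence score within 5 deviations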;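 further: channel opened by trigger with iodide after compound preincubation; score built on the fluorescence ratio of max minus min over baseline; more negative score means more quench and so TMEM16A activation or potentiation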
CRFBP-R2 block = antagonists of CRF-BP/CRF-R2 complex, primary screen, cell-based, HEK293, calcium dye fluorescence, uHTS. CRF-induced calcium fluorescence. inhibition, % at 11.8 µM. 350,000 tested, 0.59% active;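 active means inhibition of the ligand-induced calcium signal above about 50% at the single tested concentration, limit read from the data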
RTF Ca sens act = cardiac RTF calcium sensitivity activators, primary screen, biochemical, IANBD-TnC fluorescence, EC20 calcium; Troponin I, cardiac muscle (Homo sapiens) + Troponin T, cardiac muscle (Homo sapiens) + …; IANBD-labeled TnC RTF fluorescence at EC20 calcium; 0% EC20 calcium, 100% full calcium; activation, % at 7.2 µM; 340,000 tested, 0.24% active; AID 493008, 2010;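 active means activation above the mean over all tested compounds plus 3 SD, cut at about 30% in these data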;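 further: rise in fluorescence read as greater calcium sensitivity of cardiac thin filaments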
Numbers stand for hits; – = inactive; · = not tested or not shown. An excerpt weighted towards active compounds, which were near 2.4% of everything screened.

SMILES	ANO1 block	RTF Ca sens inh	CRFBP-R2 agonist	ANO1 activ	CRFBP-R2 block	RTF Ca sens act
O=C(COC(=O)C1CC(=O)N(CCc2ccccc2)C1)c1ccc[nH]1 (stereo not drawn)	·	–	–	–	–	–
Cc1cccc(C(=O)NC(=S)NNC(=O)COc2ccc(Cl)cc2)c1	·	–	59	–	–	–
Cc1cc(C(=O)NC2CCCc3c2cnn3-c2ccc(C(C)(C)C)cc2)nn1C (stereo not drawn)	25	–	–	–	–	–
O=C(Cc1cccc(NC(=O)C2CCN(S(=O)(=O)c3cccc([N+](=O)[O-])c3)CC2)c1)Nc1cccc(C(=O)N2CCCCC2)c1	·	–	–	·	–	–
O=C(Nc1ncc([N+](=O)[O-])s1)c1cccc([N+](=O)[O-])c1	100	–	65.9	-4.64	69.6	–
C/C(=N\OCC(=O)Nc1ccc(F)c(F)c1F)c1cc2ccccc2o1	–	–	–	–	54	–
CCCc1nc2sc3ccccc3c(=O)c2c(=O)n1Cc1ccco1	·	–	55	–	–	–
NC(=O)c1nc2c([nH]c1=O)CCCC2	·	·	–	·	–	·
COc1ccc(CC(=O)OCC(=O)N2CCc3ccccc32)cc1OC	·	–	–	-25	–	–
O=C1c2cccc3c([N+](=O)[O-])ccc(c23)C(=O)N1c1ccc(Cl)cn1	–	–	–	–	91	–
COC(=O)c1c(NC(=O)c2ccc(N(C)S(=O)(=O)c3ccc(C)cc3)cc2)sc2c1CCCC2	–	–	–	–	–	–
CCCCn1nc(C(=O)N(C)C2CCCCC2)c2ccccc2c1=O	·	–	–	-30.3	–	–
COc1cc(OC)c(N(C)S(=O)(=O)c2cccc(C(=O)OCC(=O)N(C)C3CCCCC3)c2)cc1Cl	·	–	–	–	–	–
CCN1CCN(c2nc3ccccn3c(=O)c2C=O)CC1	–	–	–	–	–	–
Cc1ccc(-c2nnnn2-c2ccccc2C(=O)O)cc1	–	–	–	–	–	–
Cc1ccccc1OCCN1C(=O)NC2(CCc3ccccc32)C1=O (stereo not drawn)	–	–	–	–	–	–
O=C(COC(=O)CCc1c[nH]c2ccccc12)NCCc1ccccc1	–	–	–	–	–	–
CC(=O)Nc1ccccc1OCC(=O)c1cc(C)n(Cc2cccs2)c1C	100	–	161	–	–	–
COC(=O)c1sc(NC(=S)NC(=O)c2ccccc2C)nc1C	–	–	56	–	–	–
Cc1c(-c2ccc(Cl)cc2)[n+](=O)c2c(n1[O-])CCCC2	–	–	–	–	–	–
Cn1c2ccccc2c(=O)c2c(=O)n(C3CCCCC3)c(-c3ccco3)nc21	–	–	99	–	–	–
CCCc1nc2sc3ccccc3c(=O)c2c(=O)n1Cc1ccc(OC)cc1	–	·	–	–	–	·
COCOCCn1cc(CN2CCS(=O)(=O)N(Cc3ccc(-c4cccc(N(C)C)c4)cc3)C(C(C)C)C2=O)nn1 (stereo not drawn)	·	·	–	·	–	·
COc1ccc(OCCCC(=O)Nc2cccnc2)cc1	–	–	–	–	53	–
CC(C)C[C@H]1CN=C(Nc2ccccc2)N1CCc1ccc(F)cc1	–	–	110	–	–	–
SMILES	ANO1 block	RTF Ca sens inh	CRFBP-R2 agonist	ANO1 activ	CRFBP-R2 block	RTF Ca sens act
CCCCCCCCCS(=O)(=O)N/N=C/c1cccc([N+](=O)[O-])c1	100	–	–	–	–	–
COc1cc(C2C3CN(C)CC=C3C(C#N)=C(N)C2(C#N)C#N)ccc1OC(C)C (stereo not drawn)	–	–	–	–	–	42.2
CCOC(=O)c1cnc2ccc(OCC)cc2c1NCc1ccccc1OC	100	–	–	–	–	–
CC(C)N1CCc2c(sc(NC(=O)c3ccc(S(=O)(=O)N4CCc5ccccc54)cc3)c2C(N)=O)C1	–	–	107	–	–	–
C=CCc1c(C)nc(C)nc1N/N=C/c1ccccc1O	25	–	–	–	–	–
O=C(c1ccc(F)cc1Cl)N(Cc1ccco1)C1CCS(=O)(=O)C1 (stereo not drawn)	·	–	–	–	75	–
O=C(NCc1ccc(OC(F)(F)F)cc1)c1cccc2c1C(=O)c1ccc(N3CCCCC3)cc1S2(=O)=O	·	–	68	–	–	–
C[C@@H]1CC=C[C@H]2[C@H]1C(=O)N(Cc1ccccc1)[C@H]2c1ccc(C(F)(F)F)cc1	100	–	–	–	–	–
O=C(COC(=O)c1cccc(S(=O)(=O)N2CCOCC2)c1)NCCc1ccccc1	–	–	–	–	–	–
O=C(NC1CCN(Cc2ccccc2)C1)c1cc(S(=O)(=O)N2CCOCC2)ccc1Cl (stereo not drawn)	·	–	–	–	–	–
Cc1ccc(C(=O)N(C)CC(=O)Nc2cccc(C)c2C)o1	–	–	–	–	–	–
O=S(=O)(c1ccc(Cl)s1)N1CCN(C/C=C/c2ccccc2)CC1	–	–	–	-6.97	–	–
COc1cccc(OCC(=O)NNC(=S)Nc2ccc(Cl)cc2Cl)c1	100	–	–	–	–	–
Cc1noc(NS(=O)(=O)c2ccc(N/C=C\C(=O)c3cccc4ccccc34)cc2)c1C	–	–	–	–	56	–
CCc1ccc(NC(=O)CO/N=C(\C)c2cc3ccccc3o2)cc1	100	–	–	–	–	–
CCSc1ccc([C@@H]2[C@H]3C(=O)N(C)C(=O)[C@H]3[C@]3(C(=O)OC)CCCCN23)cc1	–	–	–	–	–	–
CCCCCCCCn1c(=O)c(C(=O)OC)c(N)c2ccccc21	100	·	–	–	–	·
COc1ccc(C(=O)NNC(=S)NC(=O)c2ccc(OC)cc2)cc1	–	–	51	–	–	–
CCOc1ccc(S(=O)(=O)Nc2cnc3ccccc3c2)cc1	25	–	–	–	–	–
COc1ccc(NC(=O)Cn2c3ccccc3c3nc4n(c(=O)c32)CCS4)cc1	–	–	–	–	–	–
O=C(c1ccc(F)cc1)N(Cc1ccco1)C1CCS(=O)(=O)C1 (stereo not drawn)	–	–	–	–	–	–
